Reference: paper PMC5540273 (PLoS ONE, 2017)

What was measured:
Conditions in all cases: concentration: 1 μM, replicates: in singlicate; n = 1
AKT3 = system: AKT3
ALK = system: ALK
AMPK-alpha1 = system: T1, AMPK-alpha1
T1 construct: gene PRKAA1

AMPK-alpha2 = system: T2, AMPK-alpha2
T2 construct: gene PRKAA2

ANKK1 = system: ANKK1
ARK5 = system: T3, ARK5
T3 construct: gene NUAK1

ASK1 = system: T4, ASK1
T4 construct: gene MAP3K5

ASK2 = system: T5, ASK2
T5 construct: gene MAP3K6

AURKA = system: AURKA
AURKB = system: AURKB
AURKC = system: AURKC
AXL = system: AXL
BIKE = system: T6, BIKE
T6 construct: gene BMP2K

BLK = system: BLK
BMPR1A = system: BMPR1A
BMPR1B = system: BMPR1B
BMPR2 = system: BMPR2
BMX = system: BMX
BRAF = system: BRAF
BRK = system: T7, BRK
T7 construct: gene PTK6
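Also: KINOMEscan kinase panel screen.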

SMILES | %Inh (AKT3) [%] | %Inh (ALK) [%] | %Inh (AMPK-alpha1) [%] | %Inh (AMPK-alpha2) [%] | %Inh (ANKK1) [%] | %Inh (ARK5) [%] | %Inh (ASK1) [%] | %Inh (ASK2) [%] | %Inh (AURKA) [%] | %Inh (AURKB) [%] | %Inh (AURKC) [%] | %Inh (AXL) [%] | %Inh (BIKE) [%] | %Inh (BLK) [%] | %Inh (BMPR1A) [%] | %Inh (BMPR1B) [%] | %Inh (BMPR2) [%] | %Inh (BMX) [%] | %Inh (BRAF) [%] | %Inh (BRK) [%]
COc1ccc(NC(=O)c2ccc(-c3cc(-c4nnc(C)o4)ccc3C)cc2)cc1 [GW595885] | 0 | 36 | 0 | 14 | 0 | 0 | 10 | 15 | 0 | 26 | 5 | 0 | 14 | 34 | 0 | 0 | 0 | 10 | 1 | 11
COc1ccc(Nc2nccc(N3CCC(NC(=O)Nc4ccc5c(c4)OCO5)C3)n2)cc1 (centres unmarked) [GSK1379745] | 0 | 20 | 24 | 24 | 2 | 9 | 9 | 5 | 6 | 13 | 43 | 22 | 33 | 25 | 13 | 0 | 23 | 13 | 2 | 10
CC(=O)Nc1n[nH]c2ncc(-c3ccccc3)cc12 [SB-548492] | 5 | 0 | 10 | 1 | 20 | 0 | 20 | 23 | 16 | 17 | 32 | 21 | 7 | 28 | 30 | 21 | 47 | 13 | 0 | 0
Fc1cccc(COc2ccc(Nc3ncnc4nn5ccccc5c34)cc2Cl)c1 [GW689066] | 0 | 26 | 0 | 0 | 0 | 11 | 8 | 0 | 0 | 0 | 6 | 0 | 15 | 57 | 0 | 0 | 4 | 5 | 0 | 0
COc1cc2c(Nc3cccc(NC(=O)c4ccccc4)c3)ncnc2cc1OCCCN1CCOCC1 [GSK223810] | 0 | 21 | 18 | 12 | 16 | 0 | 0 | 3 | 25 | 23 | 51 | 42 | 42 | 58 | 9 | 0 | 0 | 33 | 34 | 18
Clc1cccc(-c2nc(Nc3ccncc3)c3ccccc3n2)c1 [GW873004] | 1 | 33 | 30 | 9 | 0 | 0 | 13 | 0 | 0 | 17 | 10 | 0 | 10 | 19 | 21 | 4 | 10 | 43 | 0 | 24
CS(=O)(=O)CCNCc1nc(-c2ccc3ncnc(Nc4ccc(OCc5cccc(F)c5)c(Cl)c4)c3c2)cs1.Cl [GW583340] | 0 | 0 | 0 | 0 | 0 | 11 | 11 | 0 | 5 | 0 | 0 | 0 | 0 | 25 | 0 | 0 | 0 | 0 | 0 | 0
Oc1ccc2ncnc(Nc3ccc(OCc4ccccc4)cc3)c2c1 [GI262866] | 0 | 21 | 4 | 0 | 0 | 15 | 0 | 7 | 0 | 21 | 34 | 5 | 20 | 31 | 0 | 0 | 0 | 0 | 0 | 4
COc1ccc(NC(=O)Nc2ccc(C)c(-c3ccc(C(=O)Nc4ccncc4)cc3)c2)cc1 [GSK1398475] | 0 | 18 | 0 | 0 | 10 | 0 | 4 | 0 | 4 | 0 | 0 | 0 | 0 | 28 | 0 | 0 | 0 | 14 | 0 | 32
Cl.O=S(=O)(c1cccc(F)c1)c1ccc(Nc2ncnc3cc(Br)sc23)cc1Cl [GSK306886] | 0 | 14 | 0 | 0 | 3 | 10 | 8 | 0 | 30 | 0 | 0 | 0 | 0 | 10 | 0 | 0 | 0 | 15 | 0 | 0
